From PubChem BioAssay AID1851 (National Center for Advancing Translational Sciences (NCATS), 2009)
The whole screen tested about 16,000 compounds, of which about 2,600 (16%) were called active. About 20% were inconclusive and are not listed. These entries were drawn from the full list. Values without a mark were called inactive. The call rests on the fitted dose curve; in most records, active means well fitted curve in the direction sought with a large enough effect; inconclusive means small, poorly fitted or top-dose-only effect, or effect the other way; inactive means no such curve, though single readings can be large or run the other way.

What follows are compounds tested against Cytochrome P450 2D6 (Homo sapiens) (UniProt P10635) (assay: Cytochrome panel assay with activity outcomes). Details: recombinant CYP, pro-luciferin dealkylation, luminescence, p450-cyp2d6; series mostly up to 57.1 µM; activity, negative = inhibition: at the top concentration.
On the % scale 0 is the no-effect control and ±100 the full control effect.

Cytochrome P450 2D6 (Homo sapiens), sequence (P10635 whole entry, looked up): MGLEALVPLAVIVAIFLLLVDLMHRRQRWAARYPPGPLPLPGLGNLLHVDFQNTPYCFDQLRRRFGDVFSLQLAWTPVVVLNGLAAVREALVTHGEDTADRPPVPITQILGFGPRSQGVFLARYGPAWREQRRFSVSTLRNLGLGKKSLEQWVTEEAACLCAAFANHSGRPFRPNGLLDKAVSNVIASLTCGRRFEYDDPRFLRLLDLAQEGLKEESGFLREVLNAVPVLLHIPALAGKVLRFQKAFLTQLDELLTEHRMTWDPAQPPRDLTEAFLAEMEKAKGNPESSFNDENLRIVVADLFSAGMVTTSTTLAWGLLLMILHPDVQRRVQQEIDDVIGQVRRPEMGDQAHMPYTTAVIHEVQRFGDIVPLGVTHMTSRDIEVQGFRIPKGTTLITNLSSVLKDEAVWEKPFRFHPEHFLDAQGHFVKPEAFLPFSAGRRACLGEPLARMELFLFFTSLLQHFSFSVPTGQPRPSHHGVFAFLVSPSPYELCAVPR

Row | SMILES | activity, negative = inhibition | AC50
1 | CO/N=C(\C)CCN1CCCCc2nc(C)c(C)cc21 |  | 3.98 µM (active)
2 | CC(C)(C)S(=O)(=O)c1cnc2c(-c3ccc(F)cc3)cnn2c1N | -6.59% | 
3 | CS[C@]12C(=O)C[C@]3(C)[C@@H](CC[C@@]3(O)C(=O)CO)[C@@H]1CCC1=CC(=O)CC[C@]12C | 0.401% [at 11.4 µM] | 
4 | Clc1ccc(-c2ccnc(Oc3cc(Cl)ccc3Cl)n2)cc1 | 12.1% | 
5 | S=C(Nc1ccccc1)Nc1ccc(OCc2ccccc2)cc1 | -25.1% | 
6 | N[C@@](CCc1ccccc1)(C(=O)O)c1ccccc1 | 0.379% [at 11.4 µM] | 
7 | CC(=O)/C(=C\c1ccccc1F)C(=O)c1ccccc1 | -1.17% [at 11.4 µM] | 
8 | Cc1cc(Cl)ccc1OCC(=O)Nc1nc(N)nc(N)n1 | 14% [at 11.4 µM] | 
9 | COc1ccccc1CNCC(O)(c1ccc(Cl)cc1)c1ccc(Cl)cc1 |  | 0.316 µM (active)
10 | CCOC(=O)c1sc(NC(=O)CSc2nc(C)cc(C)c2C#N)c(C#N)c1C | -7.84% | 
11 | C=CCSc1ncccc1C(=O)NCc1ccc(C)cc1 | -19.5% | 
12 | COc1ccccc1CNCc1cccs1 |  | 0.794 µM (active)
13 | CC(=O)Nc1sc2c(c1CN1CCN(C)CC1)CCCC2 |  | 12.6 µM (active)
14 | CC(C)=NOCc1ccc(-c2cc(-c3ccccc3)no2)cc1 | 1.27% [at 11.4 µM] | 
15 | COc1ccc(CNC(=O)CN(CC2CCCO2)C(=O)CNS(=O)(=O)c2ccccc2)cc1 (configuration not stated) | -2.1% | 
16 | Cc1cc(NC(=O)CCN2C(=O)C3C4CCC(C4)C3C2=O)c(C)cc1Br (configuration not stated) | 5.69% | 
17 | Cc1cccc(-n2c(Cn3nc(C)c([N+](=O)[O-])c3C)n[nH]c2=S)c1 | 3.45% | 
18 | COc1ccc(CCN2CC34C=CC(O3)C(C(=O)NCc3ccccc3)C4C2=O)cc1OC (configuration not stated) | 2.38% | 
19 | O=C(O)c1cccc(OCCO)c1 | 5.58% [at 11.4 µM] | 
20 | CC(C)(C)NS(=O)(=O)c1ccc(NS(=O)(=O)c2ccc(F)cc2)cc1 | 10.1% | 
21 | COc1ccc(N2CCN(CCNC(=O)C3CCN(S(=O)(=O)c4cccs4)CC3)CC2)cc1 | -18.9% | 
22 | O[C@@H]1[C@@H](OCc2ccccc2)OC[C@H](O)[C@@H]1O | 0.194% [at 11.4 µM] | 
23 | NS(=O)(=O)c1ccc(NCc2cnc3ccccc3n2)cc1 | 16.5% [at 11.4 µM] | 
24 | CNc1nc(-c2ccccc2OC)nc2ccccc12 |  | 20 µM (active)

Row | SMILES | activity, negative = inhibition | AC50
25 | Cc1ccccc1S(=O)(=O)c1c(C)cc(-c2ccccc2)[nH]c1=O | -6.01% | 
26 | COc1ccc(NC(C)=O)cc1NC(=O)CN1CCN(CC(=O)Nc2ccccc2Cl)CC1 | -21.7% | 
27 | O=C(CCNC(=O)Cn1cnc2ccccc2c1=O)NCC1COc2ccccc2O1 (configuration not stated) | 16.6% | 
28 | Cn1c(C(=O)N2COCC2(C)C)cc2c(=O)n3ccccc3nc21 | 9.88% | 
29 | CC(=O)OC[C@H]1O[C@@H](O/N=C\[C@@H](C)[C@H](OCc2ccccc2)C(C)C)[C@H](OC(C)=O)[C@@H](OC(C)=O)[C@H]1OC(C)=O |  | 3.98 µM (active)
30 | O=C1c2ccccc2C(Cc2ccncc2)(Cc2ccncc2)c2ccccc21 | 0.345% | 
31 | CC(=O)OCC(=O)[C@@]1(O)[C@H](C)C[C@@H]2[C@H]3CCC4=CC(=O)C=C[C@]4(C)[C@]3(F)[C@@H](O)C[C@@]21C | 5.29% [at 25.6 µM] | 
32 | O=C(O)[C@@H]1CCCN1 | -2.04% [at 11.4 µM] | 
33 | CCCCC[C@H](O)c1cccc(OCc2ccc3ccccc3n2)c1 | -20.4% | 
34 | CCCCc1c2ccccc2nc2[nH]c3ccccc3c12 | -9.3% | 
35 | COc1cccc(-c2cc(C(F)(F)F)n3ncc(S(=O)(=O)c4ccccc4)c3n2)c1 | 2.47% | 
36 | COc1ccc(Oc2ncc3nc(-c4cccs4)c(=O)n(C)c3n2)cc1 | -1.75% | 
37 | Nc1nc(=O)c2[nH]cnc2n1O | -6.92% [at 11.4 µM] | 
38 | CCOc1ccc(-c2nnc3ccc(SCC(=O)NCc4ccco4)nn23)cc1 |  | inactive
39 | CCCCc1ccc(NC(=S)NCc2cccs2)cc1 |  | 4.47 µM (active)
40 | O=C(NC1CCCCC1)C(c1cccs1)N(Cc1cccs1)C(=O)c1ccco1 (configuration not stated) |  | 17.8 µM (active)
41 | COCCn1c(=O)cnc2cnc(Oc3ccccc3)nc21 | -2.69% | 
42 | CCOc1cc(/C=N/O)cc(Cl)c1OC | -0.0031% | 
43 | CCCCCCCNS(=O)(=O)c1cccc2c(Cl)cccc12 | -6.45% | 
44 | O=C1[C@H]2[C@H]3[C@H](O)[C@H](O)C/C(=N/OC[C@@H](O)COCc4ccco4)[C@H]3CC[C@@H]2C(=O)N1C[C@@H]1CCCO1 | 14.8% [at 11.4 µM] | 
45 | CCOc1ccc(C(F)(F)F)cc1NC(=O)c1ccc(OC)c([N+](=O)[O-])c1 | 11.2% | 
46 | CN(C)c1ncc2nc(-c3ccccc3)c(=O)n(C)c2n1 | -8.32% | 
47 | O=C(c1cnccn1)N1CCC2(CC1)CN(C(c1ccccc1)c1ccccc1)C2 |  | 6.31 µM (active)
